# MmCpn inh: Inhibitors of TCP-1 ring complex (TRiC) of Methanococcus maripaludis (MmCpn): qHTS; AID 504842, 2011; hit rate 0.031% among 330,000; Chaperonin Mm-Cpn (Methanococcus maripaludis); purified Mm-Cpn ATPase, ADP Transcreener TR-FRET; Potency, µM (top dose mostly 76.9 µM), without a hit: at the highest dose activity, negative = inhibition, hits mostly inhibitors; also: nearly all actives have a fitted effect of over 80% in size
#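 Compound-treated chaperonin, 25 nM final, turns over 10 uM ATP at 37°C for 30 min following a 10 min preincubation; ADP generated competes with ADP-d2 for Eu-cryptate antibody, lowering FRET.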
# Eya2 phos inh: qHTS Assay for Inhibitors of the Phosphatase Activity of Eya2; recombinant Eya2, OMFP fluorescence dephosphorylation (OMFP is methylfluorescein phosphate); Protein phosphatase EYA2 (Homo sapiens), O00167; Potency, µM (titrated, usually from 76.9 µM), for inactives: top-dose activity, negative = inhibition, actives largely listed as inhibitors; hit rate 0.006% among 330,000
#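 Eya2 protein (added as 0.2 uM solution) was preincubated with compound for 10 min at ambient temperature in 50 mM HEPES pH 7.5, 50 mM NaCl, 5 uM MgCl2, 0.05% BSA, 1 mM DTT. OMFP (added at 50 uM) then reacted 10 min; fluorescence read at 485/525 nm.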
# N370S GC: qHTS Assay for Inhibitors and Activators of N370S glucocerebrosidase as a Potential Chaperone Treatment of Gaucher Disease. Lysosomal acid glucosylceramidase (Homo sapiens), P04062. N370S GC spleen homogenate, 4MU-glucoside fluorescence. Potency, µM (highest dose often 59.4 µM), for the others: top-dose activity change, negative = inhibition, most hits filed as inhibitors. hit rate 0.092% among 330,000. AID 2101, 2009;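 also: 0% = full enzyme activity and -100% = no enzyme basal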
# USP2a block: qHTS Assay for Inhibitors of Ubiquitin-specific Protease USP2a Using CHOP2 as the Reporter; Ubiquitin carboxyl-terminal hydrolase 2 (Homo sapiens), O75604; USP2 core, Ub-CHOP2 coupled fluorogenic reporter, 485/531; Potency, µM (top dose mostly 38.3 µM), for inactives: top-dose activity change, negative = inhibition, actives largely listed as inhibitors; hit rate 0.01% among 330,000;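 also: plate controls were DMSO wells for no effect and full inhibition by NEM control for full effect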
#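 Cell-free coupled assay: 10nM USP2 core preincubated 30min RT with compound in Tris-HCl pH 8.0/CaCl2/CHAPS buffer, then 25nM Ub-CHOP2 and 25nM reporter substrate; fluorescence (Ex 485/Em 531) read after 60min RT, normalized to NEM inhibition, concentration-response curves fitted.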
# The depositor's hits bear a star; ? = inconclusive; · = no result shown; [ ] = dose if it differs, or a comment. In the library only some 0.1% were active in any assay of this set; here they are far more common. Calls follow the shape of the dose curve; as a rule, active = well fitted curve in the direction sought with a large enough effect; inconclusive = small, poorly fitted or top-dose-only effect, or another doubt; inactive = no such curve, though single readings can be large; an effect the other way counts as inactive or inconclusive. Unless noted, % is scaled to controls: 0 for no effect and ±100 for the full control effect; potency is read from the fitted curve at half-maximal effect.
SMILES,MmCpn inh,Eya2 phos inh,N370S GC,USP2a block
COCCCNC(=O)CNC(=O)c1cn(-c2ccccc2OC)c(=O)c2ccccc12,-0.3%,14.6%,-4.8%,1.9%
COc1ccc(NC(=O)N2CCc3nc(COc4ccccc4)c4c(c3C2)CO[C@@H](C)C4)cc1,·,·,6.2%[12.8 µM],·
COc1ccc(CNc2ccnc(-c3ccccc3Cl)n2)c(OC)c1,·,·,4.47µM*,·
Cc1ccc(-c2nc(Nc3ccc(N4CCOCC4)cc3)c3ccccc3n2)cc1,-1.8%,-6.2%,14.1µM*,-0.1%
c1ccc(Nc2nc(-c3ccoc3)nc3ccccc23)cc1,·,·,12.6µM*,·
Oc1ccc(-c2nc3ncccn3c2Nc2ccc3c(c2)OCO3)cc1,-1.2%,21.0%,3.1%,0.9%
C=C1C=C(C(F)F)n2ncc(C(=O)Nc3ccc(C(C)CC)cc3)c2N1 (configuration not stated),1.2%,·,·,·
COc1ccc(CNc2nc(-c3cccnc3)nc3ccccc23)c(OC)c1,·,·,11.2µM*,·
CCCCOc1ccc(S(=O)(=O)Nc2ccc(NC(C)=O)cc2)cc1,3.0%,5.3%,-12.6%,2.3%
COc1ccc2[nH]cc(CCNc3ccnc(-c4ccccc4C)n3)c2c1,·,·,14.1µM*,·
CCCn1c(=O)c(C(=O)Nc2ncccc2O)c(O)c2ccccc21,-2.6%,-1.2%,-20.3%,3.1%
Cc1cccc(-c2csc(N3CCC(C(N)=O)CC3)n2)c1,-0.6%,·,·,·
Cc1ccc(N=C2NC(=O)/C(=C/C=C/c3ccco3)S2)cc1,0.1%,1.9%,-7.9%,?
CCc1ccc(C2C(C#N)=C(N)SC(N)=C2C#N)s1,35.5µM*,?,-38.2%,?
C=C(C#N)C(=O)OCC,·,·,8.6%,·
O=C(OCCNc1nc(-c2ccccc2)nc2ccccc12)c1cccnc1,-1.0%,0.2%,7.08µM*,-2.1%
